From PubChem BioAssay AID1159580 (chemical genetic matrix, 2015)
Hit rate of the full screen: of about 5,500 compounds, about 2,000 (36%) were called active. Roughly 18% stayed inconclusive and do not appear here. Cut-off read from the data, not from the text of the source: active = normalized growth mostly below about 0.91 (no sharp cut-off); inconclusive = no clear call, values can overlap the other calls; inactive = mostly above about 0.92. The list shows a part of the results.

Test: chemical genetic growth profiling, strain panel (AID 1159580);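 note: tested at 20 µM; growth read once vehicle control cultures reached saturation at 30 °C; 1 = growth at the plate median or of vehicle wells; lower values mean less growth of the strain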
Conditions: growth OD
[1] = S. cerevisiae deletion strains, locus YDL101C, strain DUN1, hits give low values
[2] = S. cerevisiae deletion strains, locus YHR030C, strain SLT2, hits give low values

Measured: normalized growth

N#Cc1ccc2[nH]cc(CCN(Cc3ccccc3)Cc3ccccc3)c2c1
inactive: S. cerevisiae deletion strains, locus YAR019C, strain CDC15, hits give low values 0.989 | S. cerevisiae deletion strains, locus YBL105C, strain PKC1, hits give low values 0.991 | S. cerevisiae deletion strains, locus YBR135W, strain CKS1, hits give low values 0.99 | S. cerevisiae deletion strains, locus YBR136W, strain MEC1, hits give low values 0.984 | S. cerevisiae deletion strains, locus YBR160W, strain CDC28, hits give low values 0.989 | S. cerevisiae deletion strains, locus YDL017W, strain CDC7, hits give low values 0.99 | S. cerevisiae deletion strains, locus YDL028C, strain MPS1, hits give low values 0.977 | [1] 0.98 | S. cerevisiae deletion strains, locus YDL108W, strain KIN28, hits give low values 0.983 | S. cerevisiae deletion strains, locus YDL132W, strain cdc53, hits give low values 0.985 | S. cerevisiae deletion strains, locus YDL214C, strain PRR2, hits give low values 0.943 | S. cerevisiae deletion strains, locus YDR052C, strain DBF4, hits give low values 0.992 | S. cerevisiae deletion strains, locus YDR054C, strain cdc34, hits give low values 0.978 | S. cerevisiae deletion strains, locus YDR226W, strain ADK1, hits give low values 0.978 | S. cerevisiae deletion strains, locus YDR477W, strain SNF1, hits give low values 0.969 | S. cerevisiae deletion strains, locus YER123W, strain YCK3, hits give low values 0.918 | S. cerevisiae deletion strains, locus YER133W, strain GLC7, hits give low values 0.964 | S. cerevisiae deletion strains, locus YFL009W, strain cdc4, hits give low values 0.982 | S. cerevisiae deletion strains, locus YFL029C, strain CAK1, hits give low values 0.986 | S. cerevisiae deletion strains, locus YFR003C, strain YPI1, hits give low values 0.992 | S. cerevisiae deletion strains, locus YFR019W, strain FAB1, hits give low values 0.967 | S. cerevisiae deletion strains, locus YFR028C, strain CDC14, hits give low values 0.982 | S. cerevisiae deletion strains, locus YGR040W, strain KSS1, hits give low values 0.956 | S. cerevisiae deletion strains, locus YGR052W, strain FMP48, hits give low values 1.05 | S. cerevisiae deletion strains, locus YGR092W, strain DBF2, hits give low values 0.943 | [2] 1.13 | S. cerevisiae deletion strains, locus YHR079C, strain IRE1, hits give low values 1.07 | S. cerevisiae deletion strains, locus YHR082C, strain KSP1, hits give low values 1.05 | S. cerevisiae deletion strains, locus YHR205W, strain SCH9, hits give low values 0.962 | S. cerevisiae deletion strains, locus YIL147C, strain SLN1, hits give low values 0.987 | S. cerevisiae deletion strains, locus YJL095W, strain BCK1, hits give low values 1.07 | S. cerevisiae deletion strains, locus YJL128C, strain PBS2, hits give low values 0.953 | S. cerevisiae deletion strains, locus YJL157C, strain FAR1, hits give low values 0.954 | S. cerevisiae deletion strains, locus YJR016C, strain ILV3, hits give low values 0.991 | S. cerevisiae deletion strains, locus YJR066W, strain TOR1 (second series), hits give low values 0.926 | S. cerevisiae deletion strains, locus YJR066W, strain TOR1, hits give low values 1.07 | S. cerevisiae deletion strains, locus YKL048C, strain ELM1, hits give low values 0.964 | S. cerevisiae deletion strains, locus YKL067W, strain YNK1, hits give low values 0.969 | S. cerevisiae deletion strains, locus YKL101W, strain HSL1, hits give low values 0.954 | S. cerevisiae deletion strains, locus YKL193C, strain SDS22, hits give low values 0.987 | S. cerevisiae deletion strains, locus YKL203C, strain TOR2, hits give low values 1.04 | S. cerevisiae deletion strains, locus YLR113W, strain HOG1, hits give low values 1.01 | S. cerevisiae deletion strains, locus YLR133W, strain CKI1, hits give low values 0.98 | S. cerevisiae deletion strains, locus YLR403W, strain SFP1, hits give low values 0.962 | S. cerevisiae deletion strains, locus YML070W, strain DAK1, hits give low values 0.95 | S. cerevisiae deletion strains, locus YMR001C, strain CDC5, hits give low values 0.988 | S. cerevisiae deletion strains, locus YMR205C, strain PFK2 (second series), hits give low values 0.972 | S. cerevisiae deletion strains, locus YMR277W, strain FCP1, hits give low values 0.993 | S. cerevisiae deletion strains, locus YNL006W, strain LST8, hits give low values 0.983 | S. cerevisiae deletion strains, locus YNL020C, strain ARK1, hits give low values 0.98 | S. cerevisiae deletion strains, locus YNL161W, strain CBK1, hits give low values 0.993 | S. cerevisiae deletion strains, locus YNL183C, strain NPR1, hits give low values 1.05 | S. cerevisiae deletion strains, locus YNL207W, strain RIO2, hits give low values 0.979 | S. cerevisiae deletion strains, locus YNL222W, strain SSU72, hits give low values 0.986 | S. cerevisiae deletion strains, locus YNL307C, strain MCK1 (second series), hits give low values 0.98 | S. cerevisiae deletion strains, locus YOL078W, strain AVO1, hits give low values 0.987 | S. cerevisiae deletion strains, locus YOL136C, strain PFK27, hits give low values 0.957 | S. cerevisiae deletion strains, locus YOR061W, strain CKA2, hits give low values 0.955 | S. cerevisiae deletion strains, locus YOR119C, strain RIO1, hits give low values 1.01 | S. cerevisiae deletion strains, locus YOR231W, strain MKK1, hits give low values 1.06 | S. cerevisiae deletion strains, locus YOR329C, strain SCD5, hits give low values 0.993 | S. cerevisiae deletion strains, locus YPL031C, strain PHO85, hits give low values 0.97 | S. cerevisiae deletion strains, locus YPL153C, strain RAD53, hits give low values 0.954 | S. cerevisiae deletion strains, locus YPL204W, strain HRR25, hits give low values 0.97 | S. cerevisiae deletion strains, locus YPL209C, strain IPL1, hits give low values 0.994 | S. cerevisiae deletion strains, locus YPL256C, strain CLN2, hits give low values 1.05 | S. cerevisiae deletion strains, locus YPR025C, strain CCL1, hits give low values 0.992 | S. cerevisiae deletion strains, locus YPR106W, strain ISR1, hits give low values 0.984 | S. cerevisiae deletion strains, locus YPR111W, strain DBF20, hits give low values 0.976 | S. cerevisiae deletion strains, strain NNK1, hits give low values 0.983 | S. cerevisiae deletion strains, strain TSCII, hits give low values 0.993

N#CCS(=O)(=O)c1cccs1
inactive: S. cerevisiae deletion strains, locus YAL013W, strain DEP1, hits give low values 0.988 | S. cerevisiae deletion strains, locus YBR229C, strain ROT2, hits give low values 1 | [1] 0.983 | S. cerevisiae deletion strains, locus YDR150W, strain NUM1, hits give low values 0.94 | S. cerevisiae deletion strains, locus YEL061C, strain CIN8, hits give low values 1.01 | S. cerevisiae deletion strains, locus YGR078C, strain PAC10, hits give low values 0.979 | [2] 0.996 | S. cerevisiae deletion strains, locus YHR087W, strain rtc3, hits give low values 1 | S. cerevisiae deletion strains, locus YJR043C, strain POL32, hits give low values 0.949 | S. cerevisiae deletion strains, locus YJR075W, strain HOC1, hits give low values 0.993 | S. cerevisiae deletion strains, locus YLR039C, strain RIC1, hits give low values 1.1 | S. cerevisiae deletion strains, locus YLR058C, strain SHM2 (second series), hits give low values 1 | S. cerevisiae deletion strains, locus YLR085C, strain ARP6, hits give low values 0.999 | S. cerevisiae deletion strains, locus YLR262C, strain YPT6, hits give low values 1.12 | S. cerevisiae deletion strains, locus YML094W, strain GIM5, hits give low values 0.975 | S. cerevisiae deletion strains, locus YMR219W, strain ESC1, hits give low values 1 | S. cerevisiae deletion strains, locus YMR263W, strain SAP30, hits give low values 0.961 | S. cerevisiae deletion strains, locus YNL153C, strain GIM3, hits give low values 0.968 | S. cerevisiae deletion strains, locus YNL298W, strain CLA4 (second series), hits give low values 1 | S. cerevisiae deletion strains, locus YNL322C, strain KRE1, hits give low values 1.02 | S. cerevisiae deletion strains, locus YNR030W, strain Alg12, hits give low values 0.989 | S. cerevisiae deletion strains, locus YPL055C, strain LGE1, hits give low values 0.92 | S. cerevisiae deletion strains, locus YPL241C, strain CIN2, hits give low values 0.983 | S. cerevisiae deletion strains, locus YPR135W, strain CTF4, hits give low values 0.885 | S. cerevisiae strains, strain wild type, hits give low values 1.01
